# Laboratory results: the antibiotic and cytotoxicity screens of Wong et al. (2023)
# About 3,300 (8.5%) of roughly 39,000 compounds were called active. The full list was thinned out, with actives kept by preference.
# Tested on: HepG2
# Assay: cytotoxicity call (relative viability < 0.9)
# Settings: 10 µM
row,Compound,cytotoxicity call
1,C[C@@H](O)c1nnc(N)[nH]1,inactive
2,C[C@H](CO)N1C[C@H](C)[C@@H](CN(C)Cc2ccc(C(=O)Nc3ccccc3N)cc2)Oc2ccc(NC(=O)Cc3ccccc3)cc2C1=O,inactive
3,Nc1ccc(/C=C/C(=O)NCc2cc3cc(-c4ccc(C(=O)N5CCC(F)(F)CC5)cc4)cc(-c4ccc(F)cc4)c3o2)cn1,active
4,C[C@@H]1CCCCO[C@H](CN(C)Cc2ccc3c(c2)OCO3)[C@H](C)CN([C@@H](C)CO)C(=O)c2cc(NC(=O)Nc3ccc(F)cc3)ccc2O1,active
5,COc1ccccc1C#Cc1ccc2c(c1)O[C@@H](CN(C)Cc1ccncc1)[C@@H](C)CN([C@H](C)CO)S2(=O)=O,inactive
6,O=C(OOC(=O)c1ccccc1)c1ccccc1,active
7,COc1ccc(S(=O)(=O)N(C)C[C@H]2OCCCC[C@H](C)Oc3ccc(NC(=O)c4ccccc4)cc3C(=O)N([C@H](C)CO)C[C@@H]2C)cc1,inactive
8,O=C(O)C=CC(=O)O.OCCOCCN1CCN(C2=Nc3ccccc3Sc3ccccc32)CC1,inactive
9,COc1ccc(CN(C)C[C@H]2OCCCC[C@@H](C)Oc3ccc(NC(=O)NC4CCCCC4)cc3C(=O)N([C@@H](C)CO)C[C@@H]2C)cc1,inactive
10,C[C@@H]1CN([C@@H](C)CO)C(=O)c2cc(NC(=O)C3CCCCC3)ccc2O[C@@H](C)CCCCO[C@@H]1CN(C)Cc1ccc2c(c1)OCO2,inactive
11,C[C@@H]1CCCCO[C@H](CN(C)S(=O)(=O)c2ccc(Cl)cc2)[C@@H](C)CN([C@H](C)CO)C(=O)c2cc(NC(=O)CCC(F)(F)F)ccc2O1,inactive
12,C[C@@H]1CCCCO[C@H](CN(C)Cc2ccc(C(F)(F)F)cc2)[C@H](C)CN([C@@H](C)CO)C(=O)c2cc(NS(=O)(=O)c3ccc(Cl)cc3)ccc2O1,active
13,C[C@H](CO)N1C[C@H](C)[C@@H](CN(C)S(=O)(=O)c2ccccc2)Oc2ccc(NC(=O)CCN3CCOCC3)cc2CC1=O,inactive
14,COCC(=O)N(C)C[C@H]1Oc2cc(C#C[C@@H](C)O)ccc2S(=O)(=O)N([C@H](C)CO)C[C@@H]1C,inactive
15,CC(=O)Oc1cc(OC(C)=O)c2c(c1)O[C@H](c1ccc(OC(C)=O)c(OC(C)=O)c1)[C@H](OC(C)=O)C2,inactive
16,C[C@@H]1CN([C@@H](C)CO)C(=O)c2cc(NS(C)(=O)=O)ccc2O[C@@H](C)CCCCO[C@@H]1CN(C)S(=O)(=O)c1cn(C)cn1,inactive
17,Cc1ccc(S(=O)(=O)N[C@H]2CC[C@H](CC(=O)N3CCC(Cc4ccccc4)CC3)O[C@@H]2CO)cc1,inactive
18,C[C@@H]1CCCCO[C@H](CN(C)C(=O)NC2CCCCC2)[C@H](C)CN([C@H](C)CO)C(=O)c2cc(NC(=O)CCC(F)(F)F)ccc2O1,inactive
19,CN(C)CCCNC(=O)C[C@@H]1CC[C@@H]2[C@H](COc3ccc(NC(=O)c4ccc5c(c4)OCO5)cc3C(=O)N2C)O1,inactive

row,Compound,cytotoxicity call
1,C[C@H](CO)N1C[C@H](C)[C@H](CN(C)Cc2ccc(Cl)c(Cl)c2)Oc2ccc(NS(=O)(=O)c3ccccc3)cc2C1=O,inactive
2,CC/C=C\C/C=C\C/C=C\C/C=C\C/C=C\C/C=C\CCC(=O)OCC,inactive
3,C[C@H](CO)N1C[C@H](C)[C@H](CN(C)C(=O)Nc2cccc3ccccc23)Oc2ccc(NC(=O)Nc3ccc(F)cc3)cc2CC1=O,inactive
4,C[C@H](CO)N1C[C@H](C)[C@@H](CN(C)Cc2ccccc2)Oc2ccc(NC(=O)Nc3ccc(C(F)(F)F)cc3)cc2CC1=O,active
5,CC(C)NC(=O)Nc1cccc2c1O[C@H](CN(C)C(=O)NC1CCCCC1)[C@@H](C)CN([C@@H](C)CO)C2=O,inactive
6,C[C@H](CO)N1C[C@H](C)[C@@H](CN(C)C(=O)Cc2ccccc2)Oc2cc(-c3cncnc3)ccc2S1(=O)=O,inactive
7,C[C@@H]1CN([C@@H](C)CO)S(=O)(=O)c2ccc(Br)cc2O[C@H]1CN(C)C(=O)Nc1ccc2c(c1)OCO2,inactive
8,C[C@@H]1CN([C@H](C)CO)C(=O)c2cc(NC(=O)Nc3ccc(F)cc3)ccc2O[C@@H](C)CCCCO[C@H]1CN(C)C(=O)Nc1ccccc1,inactive
9,C[C@H]1CN([C@@H](C)CO)C(=O)c2cc(NS(=O)(=O)c3cccs3)ccc2O[C@@H]1CN(C)S(=O)(=O)c1ccccc1,inactive
10,C[C@@H]1CN([C@H](C)CO)C(=O)c2cc(C#Cc3ccccc3F)cnc2O[C@H]1CN(C)S(=O)(=O)c1ccccc1F,inactive
11,C[C@@H]1CN([C@@H](C)CO)C(=O)c2cccc(NC(=O)C3CCCCC3)c2O[C@@H]1CN(C)C(=O)Nc1ccc(C(F)(F)F)cc1,inactive
12,C[C@@H]1CCCCO[C@H](CN(C)CC2CCCCC2)[C@H](C)CN([C@@H](C)CO)C(=O)c2cc(NC(=O)Nc3cccc4ccccc34)ccc2O1,active
13,O=C1OC(c2cc(I)c(O)c(I)c2)(c2cc(I)c(O)c(I)c2)c2ccccc21,inactive
14,CC(C)NC(=O)Nc1ccc2c(c1)C(=O)N([C@@H](C)CO)C[C@@H](C)[C@H](CN(C)Cc1ccc(C(=O)O)cc1)O2,inactive
15,COc1ccc(CN(C)C[C@H]2OCCCC[C@H](C)Oc3ccc(NC(=O)NC4CCCCC4)cc3C(=O)N([C@@H](C)CO)C[C@H]2C)cc1,active
16,COc1ccc(NC(=O)Nc2ccc3c(c2)CC(=O)N([C@@H](C)CO)C[C@H](C)[C@H](CN(C)Cc2ccc(-c4ccccc4)cc2)O3)cc1,active
17,Cc1ccc(S(=O)(=O)Nc2ccc3c(c2)C(=O)N([C@@H](C)CO)C[C@H](C)[C@H](CN(C)C(=O)CCC(F)(F)F)OCCCC[C@H](C)O3)cc1,inactive
18,NC(=O)NCC#Cc1ccc2c(c1)[C@]1(C(=O)N2)[C@H](C(=O)N2CCCCCCC2)[C@H]2C(=O)O[C@H](c3ccccc3)[C@H](c3ccccc3)N2[C@@H]1c1ccccc1OCCO,inactive
